Values joined by “and” are separate entries in the source; they are usually repeats but may differ in a detail not shown here. Equal values may be shown once. Where a name gives a salt, the structure may show the parent alone.
What was measured:
Assay in all cases: cell viability relative to vehicle control; higher = less cytotoxic
Conditions in all cases: 10 µM
K562 = test system: K562
Procedure, shortened: (§1)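 Mutant clones made by CRISPR editing and their isogenic wild-type counterparts, from four leukaemia lines, were exposed to a single 10 µM dose of each library compound for 48 h. The supernatant was then removed and CellTiter-Glo luminescence was read. Viability was reported as percent of the on-plate vehicle control.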

MARIMO = test system: MARIMO
Procedure, shortened: as §1

MOLM14 = test system: MOLM14
Procedure, shortened: as §1

OCI-AML2 = test system: OCI-AML2
Procedure, shortened: as §1

Row | Structure (SMILES) | cell viability (K562; SRSF2 genotype: SRSF2 P95H/wt) | cell viability (K562; SRSF2 genotype: SRSF2 wt/wt) [%] | cell viability (MARIMO; SRSF2 genotype: SRSF2 P95H/wt) [%] | cell viability (MARIMO; SRSF2 genotype: SRSF2 wt/wt) [%] | cell viability (MOLM14; SRSF2 genotype: SRSF2 P95H/wt) [%] | cell viability (MOLM14; SRSF2 genotype: SRSF2 wt/wt) [%] | cell viability (OCI-AML2; SRSF2 genotype: P95H/wt) [%] | cell viability (OCI-AML2; SRSF2 genotype: wt/wt) [%]
1 | O=c1oc2c(O)c(O)cc3c(=O)oc4c(O)c(O)cc1c4c23 [Ellagic acid] | 92.7% and 105% | 93.7 | 96.3 | 105 | 106 | 103 | 101 | 101
2 | CCN(CC)CCNC(=O)c1c(C)[nH]c(/C=C2\C(=O)Nc3ccc(F)cc32)c1C [Sunitinib Malate] | 17.8% and 22.7% | 12.7 | 18.5 | 19.4 | 0.31 | 0.38 | 0.42 | 1.47
3 | COc1cc(/C=C/c2ccc(O)c(O)c2)cc(OC)c1 [3'-Hydroxypterostilbene] | 74% and 61.4% | 67.4 | 29.2 | 39.9 | 21.3 | 10.6 | 44.4 | 44.7
4 | CC(C)c1nc(CN(C)C(=O)N[C@H](C(=O)N[C@@H](Cc2ccccc2)C[C@H](O)[C@H](Cc2ccccc2)NC(=O)OCc2cncs2)C(C)C)cs1 [Ritonavir] | 89.2% and 88.4% | 82.6 | 81.9 | 95 | 81.8 | 88.3 | 102 | 89.3
5 | CS(=O)(=O)Nc1cc2occ(NC=O)c(=O)c2cc1Oc1ccccc1 [Iguratimod] | 107% and 95.3% | 110 | 107 | 107 | 99.1 | 108 | 117 | 123
6 | CC1=C(C/C=C(\C)CCC[C@H](C)CCC[C@H](C)CCCC(C)C)C(=O)c2ccccc2C1=O [Vitamin K1] | 101% and 88.9% | 93.7 | 92.4 | 107 | 88.2 | 98 | 90.7 | 106
7 | NCCOCCOCCNC(=O)Cc1ccc(Nc2nc(NCc3ccc(F)cc3)nc(NCC3CCCCC3)n2)cc1 [AP-III-a4 (ENOblock)] | 81.5% and 90.7% | 87.5 | 94.3 | 97.1 | 16 | 14 | 75.2 | 79.6
8 | CC/C(=C(/c1ccc(/C=C/C(=O)O)cc1)c1ccc2[nH]ncc2c1)c1ccc(F)cc1Cl [Brilanestrant (GDC-0810, ARN-810)] | 100% and 106% | 96.2 | 102 | 95.1 | 86.8 | 92.3 | 96.9 | 102
9 | CC(=O)[C@H]1CC[C@H]2[C@@H]3CC=C4C[C@@H](O)CC[C@]4(C)[C@H]3CC[C@]12C [Pregnenolone] | 103% and 108% | 107 | 103 | 105 | 101 | 105 | 100 | 107
10 | Cc1cc([N+](=O)[O-])ccc1NS(=O)(=O)c1cc(Cl)ccc1Cl | 79.9% and 88% | 86.3 | 96.4 | 92.9 | 92.3 | 90.9 | 93.1 | 97.1
11 | Cc1cc(O)c(-c2ccc([C@@H](C)CN(C)C)cc2)c2c1[nH]c(=O)c1sccc12 | 9.34% and 22.8% | 14.7 | 1.85 | 1.17 | 0.25 | 0.22 | 0.39 | 7.84
12 | N#CC(=C(/N)Sc1ccccc1N)/C(C#N)=C(\N)Sc1ccccc1N | 70.5% and 77.5% | 72.7 | 38.2 | 37.1 | 54.9 | 57.2 | 48.9 | 48.1
13 | C=CCS[S+]([O-])CC=C (stereo not given) [Allicin] | 92.6% and 104% | 91.8 | 96 | 84.9 | 99.8 | 99.8 | 89.2 | 105
14 | CCc1c(C(=O)NCCc2ccc(N3CCCCC3)cc2)[nH]c2ccc(Cl)cc12 | 107% and 104% | 111 | 106 | 108 | 85.4 | 102 | 112 | 107
15 | CCN1CCN(C(=O)N[C@@H](C(=O)N[C@@H]2C(=O)N3C(C(=O)O)=C(CSc4nnnn4C)CS[C@H]23)c2ccc(O)cc2)C(=O)C1=O [Cefoperazone (Cefobid)] | 100% and 97.5% | 91.7 | 104 | 101 | 98.1 | 97.3 | 100 | 104
16 | O=S(=O)(Cl)c1ccc(-c2ccccc2)cc1 [Biphenyl-4-sulfonyl chloride] | 109% and 104% | 107 | 99 | 100 | 108 | 105 | 105 | 113
17 | O=C(O)Cc1ccccc1Nc1c(Cl)cccc1Cl [Diclofenac Potassium] | 94.4% and 99.1% | 97.2 | 106 | 105 | 93.5 | 100 | 95.3 | 105
18 | C[C@H](O)[C@H](O)[C@@H](O)[C@@H](O)C=O [L (+)-Rhamnose Monohydrate] | 99.9% and 97.2% | 100 | 102 | 106 | 99 | 105 | 99.3 | 94.1
19 | CC1(C)O[C@@H]2[C@@H](CO[C@@]3(COS(N)(=O)=O)OC(C)(C)O[C@@H]23)O1 [Topiramate] | 99.1% and 107% | 99.3 | 104 | 106 | 107 | 105 | 104 | 113
20 | CC(C)CN(C[C@@H](O)[C@H](Cc1ccccc1)NC(=O)O[C@H]1CCOC1)S(=O)(=O)c1ccc(N)cc1 [Amprenavir (Agenerase)] | 89.2% and 83.5% | 86.4 | 77.8 | 93.5 | 90.2 | 89.8 | 101 | 99.4

Row | Structure (SMILES) | cell viability (K562; SRSF2 genotype: SRSF2 P95H/wt) | cell viability (K562; SRSF2 genotype: SRSF2 wt/wt) [%] | cell viability (MARIMO; SRSF2 genotype: SRSF2 P95H/wt) [%] | cell viability (MARIMO; SRSF2 genotype: SRSF2 wt/wt) [%] | cell viability (MOLM14; SRSF2 genotype: SRSF2 P95H/wt) [%] | cell viability (MOLM14; SRSF2 genotype: SRSF2 wt/wt) [%] | cell viability (OCI-AML2; SRSF2 genotype: P95H/wt) [%] | cell viability (OCI-AML2; SRSF2 genotype: wt/wt) [%]
21 | CC(=O)[C@H]1CC[C@H]2[C@@H]3CCC4=CC(=O)CC[C@]4(C)[C@H]3CC[C@]12C [Progesterone (Prometrium)] | 78% and 87.7% | 81.7 | 60.7 | 38.8 | 75 | 78.8 | 54.5 | 59.9
22 | OCCn1cc(-c2ccc3c(c2)CC/C3=N\O)c(-c2ccncc2)n1 | 110% | 111 | 85 | 73 | 89.8 | 94 | 94.4 | 80.8
23 | Nc1nccc(Oc2ccc3c(C(=O)Nc4cccc(C(F)(F)F)c4)cccc3c2)n1 | 86.8% and 94.3% | 87.9 | 109 | 125 | 93.6 | 102 | 94.8 | 106
24 | Cc1ccsc1C(=CCCN1CCC[C@@H](C(=O)O)C1)c1sccc1C [Tiagabine] | 100% and 93.4% | 96.7 | 91.8 | 109 | 97 | 101 | 89 | 111
25 | O=C(O)CCCCCCCC(O)C(O)CCCCCCO (stereo not given) [Aleuritic Acid] | 105% and 100% | 97.5 | 107 | 112 | 98.4 | 107 | 97.2 | 101
26 | O[C@@H]1CO[C@H]2[C@@H]1OC[C@@H]2O [Isosorbide] | 102% and 111% | 105 | 107 | 104 | 99.6 | 105 | 118 | 99.5
27 | CC1(C)CC[C@]2(C(=O)O)CC[C@]3(C)C(=CC[C@@H]4[C@@]5(C)CC[C@H](O)C(C)(C)[C@@H]5CC[C@]43C)[C@@H]2C1 [Oleanolic Acid (Caryophyllin)] | 96.5% and 91.2% | 87.9 | 80.7 | 82.8 | 85.6 | 94.7 | 66.8 | 82.7
28 | COCC(=O)Nc1cc(Sc2ccccc2)ccc1N=C(NC(=O)OC)NC(=O)OC [Febantel] | 98.1% and 91.8% | 97.1 | 98.9 | 107 | 97.9 | 110 | 98.3 | 102
29 | O=C1c2ccccc2C(=O)c2c1ccc(O)c2O [Alizarin] | 101% and 104% | 101 | 103 | 99.5 | 97 | 102 | 101 | 93
30 | O=C1CC(c2c[nH]c3ccc(F)cc23)C(=O)N1 (stereo not given) | 103% | 111 | 100 | 102 | 103 | 108 | 100 | 101
31 | NCCc1ccc(O)c(O)c1 [Dopamine hydrochloride (Inotropin)] | 89% and 91.3% | 93.1 | 88.6 | 103 | 80.9 | 100 | 99.9 | 105
32 | C/C=C/c1ccc(OC)cc1 [Trans-Anethole] | 107% and 99.3% | 97.3 | 103 | 102 | 103 | 103 | 92 | 116
33 | CC[C@H]1OC(=O)[C@H](C)[C@@H](O[C@H]2C[C@@](C)(OC)[C@@H](O)[C@H](C)O2)[C@H](C)[C@@H](O[C@@H]2O[C@H](C)C[C@H](N(C)C)[C@H]2O)[C@](C)(O)C[C@@H](C)CN(C)[C@H](C)[C@@H](O)[C@]1(C)O [Azithromycin] | 90.3% and 86.4% | 89.5 | 83.2 | 90.4 | 92.1 | 89.4 | 75.7 | 82.3
34 | CCC(C)C1OC2(CCC1C)CC1CC(CC=C(C)C(OC3CC(OC)C(OC4CC(OC)C(O)C(C)O4)C(C)O3)C(C)C=CC=C3COC4C(O)C(C)=CC(C(=O)O1)C34O)O2 (stereo not given) [Ivermectin] | 24.6% and 35% | 26.9 | 25.9 | 22.9 | 21.3 | 18.4 | 4.65 | 7.41
35 | CC(C)CCNc1ncccc1C(=O)N1CCN(Cc2ccccc2)CC1 | 103% and 100% | 102 | 93.8 | 105 | 96.9 | 103 | 103 | 105
36 | COCCNC(=O)Nc1ccc2nc(-c3cccs3)c(-c3cccs3)nc2c1 [ACSS2 inhibitor] | 82.9% and 79.4% | 84.3 | 85.1 | 97.7 | 89.1 | 94.8 | 91.5 | 95.1
37 | Cc1cc(N2CCOCC2)cc2[nH]c(-c3c(NCC(O)c4cccc(Cl)c4)cc[nH]c3=O)nc12 (stereo not given) | 46.4% and 36.7% | 52.1 | 33.2 | 31 | 5.77 | 9.63 | 7.45 | 18
38 | COc1ccccc1OCCN [Carvedilol EP IMpurity E] | 112% and 110% | 113 | 98 | 102 | 103 | 107 | 119 | 117
39 | CN(CC(=O)N(Cc1ccc(C2CCCCC2)cc1)c1ccc(C(=O)O)c(O)c1)S(=O)(=O)c1c(F)c(F)c(F)c(F)c1F | 38% and 23.1% | 13.9 | 57.8 | 28.6 | 0.63 | 0.38 | 1.74 | 5.48
40 | CN(C)C1CCN(C(=O)c2ccc(NC(=O)Nc3ccc(-c4nc(N5CCOCC5)nc(N5CCOCC5)n4)cc3)cc2)CC1 | 34.1% and 32.1% | 26.6 | 43.2 | 34.9 | 22.1 | 21.3 | 10.5 | 16.2

Reference: the supplement of paper PMC10981050
